The record followed here is PubChem BioAssay (NCI).

“And” between values parts separate entries of the source, which are not always exact repeats. Equal values may be shown once. About 83,000 compounds went through this panel and 20% of them were active in at least one assay; those are over-represented in the sample as a whole.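 How to read the values: 0–100, growth inhibition (40 = 60% inhibited); 0, no net growth; -100 to 0, cell death (-40 = 40% of starting cells died; -100 = all dead).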 Unmarked numbers belong to inactive results. The source made the active and inactive calls. The calls were made as follows: active = growth percent below 10; inactive = the rest.

Some test systems named below: NCI-H23 lung; NCI-H226 lung; NCI-H322M lung; HOP-62 NSCLC; HOP-92 NSCLC; NCI-H522 lung; A549/ATCC NSCLC; 786-0 renal.
Holding throughout (assay): NCI-60 one-dose screen, 48 h (100 = growth as untreated, 0 = no growth, -100 = all killed)
The subject of another test is NCI-H460 lung. Particulars: 10 µM.

For `S=P(N1CC1)(N1CC1)N1CC1`, the growth is 100% and 73.4% in the test on NCI-H23 lung (10 µM); 33% in the test with NCI-H23 lung (100 µM); 102% and 80.4% in the test with NCI-H226 lung (10 µM); 62.4% with NCI-H226 lung (100 µM); 102% and 98.2% in the test on NCI-H322M lung (10 µM); 89.4% with NCI-H322M lung (100 µM). Moreover, the growth in the test with HOP-62 NSCLC (10 µM) was 109% and 36.8%; in the test on HOP-62 NSCLC (100 µM), 47.9%; in the test with HOP-92 NSCLC (10 µM), 99.9%; with HOP-92 NSCLC (100 µM), 36.1%; in the test with NCI-H522 lung (10 µM) it was 104% and 82.9%; in the test with NCI-H522 lung (100 µM) it was 59.5%. In addition, the growth with A549/ATCC NSCLC (10 µM) is 103% and 69.9%; in the test on A549/ATCC NSCLC (100 µM), 52.2%; in the test on 786-0 renal (10 µM), 100% and 83.6%; with 786-0 renal (100 µM), 21.6%.

Consider `Cc1cc(O)c2c(c1O)C(=O)C13C(=C2O)C(=O)C2C(O)C1C1C(O)C3C(=O)C3=C(O)c4c(O)cc(C)c(O)c4C(=O)C321` (configuration not stated), for which the growth in the test on NCI-H23 lung (10 µM) is 32.3%; with NCI-H226 lung (10 µM) it was -2.71% (active); in the test with NCI-H322M lung (10 µM), 19.4%; in the test on HOP-62 NSCLC (10 µM), 3.99% (active); with HOP-92 NSCLC (10 µM), -18.2% (active); in the test on NCI-H522 lung (10 µM), 5.74% (active). Besides, the growth in the test on A549/ATCC NSCLC (10 µM) is -11.4% (active); with 786-0 renal (10 µM), -33.2% (active).

On to `COc1ccc2oc(-c3ccc(Cl)cc3)c(N3CCN(C)CC3)c2c1`, for which the growth was 73.6% with NCI-H23 lung (10 µM); 91% in the test with NCI-H226 lung (10 µM); 113% in the test with NCI-H322M lung (10 µM); 51.9% with HOP-62 NSCLC (10 µM); -17.1% (active) in the test on HOP-92 NSCLC (10 µM); -78.2% (active) in the test on NCI-H522 lung (10 µM). Also, the results for the growth in the test with A549/ATCC NSCLC (10 µM) and in the test with 786-0 renal (10 µM) were 39.6% and 27.2%, respectively.

For `NCc1c(O)ccc2ccccc12`, the growth in the test with NCI-H23 lung (10 µM) is 102%; in the test with NCI-H226 lung (10 µM) it was 96.2%; in the test on NCI-H322M lung (10 µM), 96.4%; in the test with HOP-62 NSCLC (10 µM), 90.7%; in the test on HOP-92 NSCLC (10 µM), 73%; in the test with NCI-H522 lung (10 µM), 95%. For the same compound, the values for the growth in the test with A549/ATCC NSCLC (10 µM) and with 786-0 renal (10 µM) were 94.7% and 103%, respectively.

With `O=C(NC(=S)Nc1ccccn1)c1ccccc1`, the growth with NCI-H23 lung (10 µM) was 75.7%; in the test with NCI-H226 lung (10 µM) it was 91.1%; with NCI-H322M lung (10 µM), 85.5%; in the test with HOP-62 NSCLC (10 µM) it was 106%; with HOP-92 NSCLC (10 µM), 79.5%; in the test on NCI-H522 lung (10 µM), 82.1%. In addition, the growth with A549/ATCC NSCLC (10 µM) is 101%; with 786-0 renal (10 µM) it was 90.1%.

As for `Nc1nc(N)c2cc(Sc3ccc4ccccc4c3)ccc2n1`, the growth in the test with NCI-H23 lung (10 µM) was 43.1%; with NCI-H226 lung (10 µM), 57.7%; with NCI-H322M lung (10 µM), 48%; in the test on HOP-62 NSCLC (10 µM) it was 65%; in the test on NCI-H460 lung, 16.1%; with HOP-92 NSCLC (10 µM), 30.3%. The growth with NCI-H522 lung (10 µM) is 31.4%; in the test with A549/ATCC NSCLC (10 µM) it was 15.2%; in the test with 786-0 renal (10 µM) it was 23%.

As for `COc1cccc(C(c2cc3c(cc2O)OCO3)N2CCOCC2)c1OC` (configuration not stated), the growth in the test with NCI-H23 lung (10 µM) was 109%; in the test with NCI-H226 lung (10 µM) it was 99.6%; in the test on NCI-H322M lung (10 µM) it was 101%; with HOP-62 NSCLC (10 µM) it was 101%; in the test on HOP-92 NSCLC (10 µM) it was 99.6%; in the test on NCI-H522 lung (10 µM), 94.8%. Further, the growth is 99.9% with A549/ATCC NSCLC (10 µM) and 101% in the test with 786-0 renal (10 µM).

In the case of `CC1CCC2(C(=O)O)CCC3(C)C(=CCC4C5(C)CC(O)C(O)C(C)(CO)C5C(O)CC43C)C2C1C` (configuration not stated), the growth with NCI-H23 lung (10 µM) was 94.6%; in the test on NCI-H226 lung (10 µM), 115%; with NCI-H322M lung (10 µM), 98.7%; in the test on HOP-62 NSCLC (10 µM), 111%; in the test with HOP-92 NSCLC (10 µM) it was 79%; with NCI-H522 lung (10 µM), 87.9%. Also, the growth is 27% with A549/ATCC NSCLC (10 µM) and 110% with 786-0 renal (10 µM).

For `Cc1c(-c2ccccc2)[nH]c2ccccc12`, the growth in the test on NCI-H23 lung (10 µM) is 103%; with NCI-H226 lung (10 µM) it was 95.3%; in the test with NCI-H322M lung (10 µM), 108%; with HOP-62 NSCLC (10 µM), 104%; with NCI-H460 lung, 104%; in the test with HOP-92 NSCLC (10 µM), 71.8%. The growth in the test with NCI-H522 lung (10 µM) is 86.1%; in the test with A549/ATCC NSCLC (10 µM), 102%.

`O=C1c2cccc3cc([N+](=O)[O-])cc(c23)C(=O)N1CCN1CCCC1`: the growth in the test on NCI-H23 lung (10 µM) is -21.7% (active); in the test on NCI-H226 lung (10 µM), -62.2% (active); with NCI-H322M lung (10 µM), 23.7%; in the test with HOP-62 NSCLC (10 µM), -23.3% (active); with HOP-92 NSCLC (10 µM), 0.989% (active); with NCI-H522 lung (10 µM), -54.1% (active). Moreover, the growth in the test on A549/ATCC NSCLC (10 µM) is -28.6% (active); with 786-0 renal (10 µM) it was -18.8% (active).

Take `N#CC(=C1C=CC(=NO)C=C1)c1ccccc1`: the growth in the test with NCI-H23 lung (10 µM) is 35.3%; in the test with NCI-H226 lung (10 µM), 44.5%; in the test with NCI-H322M lung (10 µM) it was 66.3%; in the test with HOP-62 NSCLC (10 µM), 6.93% (active); in the test with HOP-92 NSCLC (10 µM), -7.52% (active); in the test with NCI-H522 lung (10 µM), 39%. The results for the growth in the test on A549/ATCC NSCLC (10 µM) and with 786-0 renal (10 µM) were 34% and 6.67% (active), respectively.
